Data from PubChem BioAssay (EPA / NIEHS).
Calls of active or inactive are those of the source. Rule for the calls: active = hit-call score of the fitted dose curve at least 0.9, where 1 is the maximum; inactive = score below 0.9.

Legend:
Details in all cases: mRNA level, 48 h; actives raise or lower the signal
[1] = read-out: growth arrest and DNA damage 45 (GADD45G), GADD45G (gene 10912); experiment: LTEA_HepaRG_GADD45G: Life Technologies and Expression Analysis (LTEA) Assay for growth arrest and DNA damage 45 (GADD45G) using HepaRG (AID 2283499)
How it was run: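 Gain or loss of GADD45G mRNA, quantified by TaqMan qRT-PCR against three housekeeping genes, is fitted in both directions relative to 0.5% DMSO. Human HepaRG cultures receive test chemical for 48 h at up to 100 uM.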

[2] = read-out: Glutamate-cysteine ligase regulatory (GCLM), GCLM (gene 2730); experiment: LTEA_HepaRG_GCLM: Life Technologies and Expression Analysis (LTEA) Assay for Glutamate-cysteine ligase regulatory (GCLM) using HepaRG (AID 2283500)
How it was run: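 Differentiated HepaRG cells exposed 48 h in serum-free induction medium to eight half-log concentrations up to 100 uM (0.5% DMSO). GCLM mRNA by TaqMan qRT-PCR, normalized to ACTB, GAPDH and POLR2A; bidirectional fit versus DMSO.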

[3] = read-out: Glutathione S-transferase M3 (GSTM3), GSTM3 (gene 2947); experiment: LTEA_HepaRG_GSTM3: Life Technologies and Expression Analysis (LTEA) Assay for Glutathione S-transferase M3 (GSTM3) using HepaRG (AID 2283501)
How it was run: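 HepaRG, plated 48 h, then serum-free induction medium; test chemical 48 h, duplicate; 100 uM top, half-log x8, 0.5% DMSO. Read-out: GSTM3 mRNA (TaqMan qRT-PCR, Fluidigm array). Bidirectional fit vs DMSO.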

[4] = read-out: Heat shock 70 kDa protein 1 (HSPA1A), gene 3303; experiment: LTEA_HepaRG_HSPA1A: Life Technologies and Expression Analysis (LTEA) Assay for Heat shock 70 kDa protein 1 (HSPA1A) using HepaRG (AID 2283502)
How it was run: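 Human HepaRG cells in serum-free induction medium were exposed in duplicate for 48 h to 8 half-log concentrations, highest 100 uM, in 0.5% DMSO. HSPA1A mRNA read by TaqMan qRT-PCR, normalized to ACTB, GAPDH, POLR2A, fitted bidirectionally against DMSO.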

[5] = read-out: Hypoxia-inducible factor 1-alpha (Homo sapiens) (UniProt Q16665); experiment: LTEA_HepaRG_HIF1A: Life Technologies and Expression Analysis (LTEA) Assay for Hypoxia-inducible factor 1 (HIF1A) Trancription factor using HepaRG (AID 2283503)
How it was run: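 Differentiated HepaRG cells in serum-free induction medium exposed 48 h, in duplicate, to 8-point half-log series from 100 uM in 0.5% DMSO. HIF1A mRNA measured by TaqMan qRT-PCR, normalized to ACTB/GAPDH/POLR2A, fitted bidirectionally versus DMSO.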

[6] = read-out: 3-Hydroxy-3-Methylglutaryl-CoA Synthase 2 (HMGCS2), HMGCS2 (gene 3158); experiment: LTEA_HepaRG_HMGCS2: Life Technologies and Expression Analysis (LTEA) Assay for 3-Hydroxy-3-Methylglutaryl-CoA Synthase 2 (HMGCS2) using HepaRG (AID 2283504)
How it was run: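 HepaRG, plated 48 h then switched to serum-free induction media; cmpd 8-pt, max 100 uM, 1/2-log, 0.5% DMSO, n=2, 48 h. HMGCS2 mRNA by Fluidigm TaqMan qRT-PCR, ACTB/GAPDH/POLR2A norm; bidirectional fit vs DMSO.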

[7] = read-out: HGF (gene 3082); experiment: LTEA_HepaRG_HGF: Life Technologies and Expression Analysis (LTEA) Assay for Hepatocyte Growth Facto (HGF) using HepaRG (AID 2283505)
How it was run: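 Read-out is HGF transcript level by qRT-PCR, normalized to three housekeeping genes, fitted bidirectionally against 0.5% DMSO vehicle. Human HepaRG cells received test chemicals for 48 h at up to 100 uM.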

[8] = read-out: Insulin Like Growth Factor 1 (IGF1), IGF1 (gene 3479); experiment: LTEA_HepaRG_IGF1: Life Technologies and Expression Analysis (LTEA) Assay for Insulin Like Growth Factor 1 (IGF1) using HepaRG (AID 2283506)
How it was run: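 Differentiated HepaRG cells in serum-free induction medium, exposed 48 h in duplicate to 8 half-log concentrations up to 100 uM in 0.5% DMSO. IGF1 mRNA by Fluidigm qRT-PCR, normalised to ACTB, GAPDH and POLR2A.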

[9] = read-out: Intercellular Adhesion Molecule 1 (ICAM1), ICAM1 (gene 3383); experiment: LTEA_HepaRG_ICAM1: Life Technologies and Expression Analysis (LTEA) Assay for Intercellular Adhesion Molecule 1 (ICAM1) using HepaRG (AID 2283507)
How it was run: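 Readout is qRT-PCR mRNA level, normalized to three housekeeping genes and fitted bidirectionally against 0.5% DMSO vehicle. Human HepaRG cultures received compound for 48 h, top concentration 100 uM with half-log dilutions.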

[10] = read-out: Insulin-like growth factor-binding protein 1 (IGFBP1), IGFBP1 (gene 3484); experiment: LTEA_HepaRG_IGFBP1: Life Technologies and Expression Analysis (LTEA) Assay for Insulin-like growth factor-binding protein 1 (IGFBP1) using HepaRG (AID 2283508)
How it was run: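 Thawed HepaRG cells are plated for 48 h, switched to serum-free induction medium, then dosed in duplicate for another 48 h (100 uM top, half-log steps). Lysates in RLT go to qRT-PCR, and gain or loss of signal is fitted relative to vehicle.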

Measured: AC50

Chain of Hypoxia-inducible factor 1-alpha (Homo sapiens) (Q16665 whole entry, looked up): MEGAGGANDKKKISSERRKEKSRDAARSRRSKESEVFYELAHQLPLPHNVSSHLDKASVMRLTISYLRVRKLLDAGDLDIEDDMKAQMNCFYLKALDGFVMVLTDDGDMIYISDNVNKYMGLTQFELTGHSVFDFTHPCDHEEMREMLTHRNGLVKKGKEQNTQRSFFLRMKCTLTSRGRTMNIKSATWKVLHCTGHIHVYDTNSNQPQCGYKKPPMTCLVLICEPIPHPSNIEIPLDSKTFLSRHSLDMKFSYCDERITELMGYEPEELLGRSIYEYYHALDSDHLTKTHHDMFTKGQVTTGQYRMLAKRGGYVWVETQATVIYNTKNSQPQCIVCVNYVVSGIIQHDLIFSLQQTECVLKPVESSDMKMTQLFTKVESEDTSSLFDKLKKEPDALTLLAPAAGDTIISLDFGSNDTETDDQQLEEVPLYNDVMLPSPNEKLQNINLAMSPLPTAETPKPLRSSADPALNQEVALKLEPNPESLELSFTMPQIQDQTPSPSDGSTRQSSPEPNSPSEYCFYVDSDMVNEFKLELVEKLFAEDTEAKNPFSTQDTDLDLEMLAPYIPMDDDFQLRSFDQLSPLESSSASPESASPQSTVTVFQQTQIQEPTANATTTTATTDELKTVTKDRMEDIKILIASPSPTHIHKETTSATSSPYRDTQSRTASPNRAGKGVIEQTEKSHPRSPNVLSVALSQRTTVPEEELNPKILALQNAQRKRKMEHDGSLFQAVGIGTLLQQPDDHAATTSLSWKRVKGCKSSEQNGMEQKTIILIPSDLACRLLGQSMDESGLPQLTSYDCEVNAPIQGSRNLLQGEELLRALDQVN

CCOC(=O)c1ccc(C2CCC(NC[C@H](O)COc3ccc(O)c(NS(C)(=O)=O)c3)CC2)cc1 (stereo partly drawn)
inactive: all assays above

Cc1ccc(C)c(O)c1
not listed: [6]
inactive: all other assays above

CC(=O)OC[C@H]1O[C@@](COC(C)=O)(O[C@H]2O[C@H](COC(C)=O)[C@@H](OC(C)=O)[C@H](OC(C)=O)[C@H]2OC(C)=O)[C@@H](OC(C)=O)[C@@H]1OC(C)=O
not listed: [6]
inactive: all other assays above

O=C1CCCCCN1
not listed: [6]
inactive: all other assays above

COc1ccc2sc(C(=O)Nc3nnn[nH]3)c(OC(C)C)c2c1
active: [1] 80.8 µM | [3] 76.2 µM | [4] 9.47 µM | [5] 72 µM | [10] 23.6 µM
inactive: [2] | [7] | [8] | [9]

COc1ccc(/C=C/S(=O)(=O)NC(=O)c2ccc(C)cc2Cl)cc1
not listed: [6]
inactive: all other assays above

Clc1nc(Cl)c(Cl)c(Cl)c1Cl
inactive: all assays above

CCCCCCCCCCCCc1ccccc1
inactive: all assays above

CCOCCO
not listed: [6]
inactive: all other assays above

CCCCCCCCCCCCCCCO
not listed: [6]
inactive: all other assays above

CC1(C)C(=O)N(Br)C(=O)N1Br
inactive: all assays above

C=CCCCCCCCCC(=O)O
inactive: all assays above

CC(C)(O)c1coc(S(=O)(=O)NC(=O)Nc2c3c(cc4c2CCC4)CCC3)c1
not listed: [6]
inactive: all other assays above

Oc1ccc2c(c1)-c1ccccc1C2
not listed: [6]
inactive: all other assays above

C[C@](N)(Cc1ccc(O)c(O)c1)C(=O)O
not listed: [6]
inactive: all other assays above

CCn1nc(Cc2ccccc2)cc1C1CCN(C[C@H]2C[C@H](N(C)[C@@H](C(=O)O)C(C)C)C[C@@H]2c2cccc(F)c2)CC1
active: [1] 76.1 µM | [8] 37.7 µM | [9] 50 µM | [10] 73.6 µM
not listed: [6]
inactive: all other assays above

Nc1nc2ncc(CNc3ccc(C(=O)N[C@@H](CCC(=O)O)C(=O)O)cc3)nc2c(=O)[nH]1
not listed: [5]
inactive: all other assays above

CC1=CC(=O)CC(C)(C)C1
not listed: [6]
inactive: all other assays above

CC(C)c1cccc(C(C)C)c1N1C(=O)c2ccc(O)cc2C1=O
active: [7] 93 µM
not listed: [6]
inactive: all other assays above

CC(O)CN(CCN(CC(C)O)CC(C)O)CC(C)O (stereo not drawn)
not listed: [5] | [6]
inactive: all other assays above

CN(C)c1ccc(N=NS(=O)(=O)O)cc1
active: [2] 50 µM | [8] 26.2 µM | [10] 75.3 µM
not listed: [6]
inactive: all other assays above

CC[C@H]1OC(=O)[C@H](C)[C@@H](O[C@H]2C[C@@](C)(OC)[C@@H](O)[C@H](C)O2)[C@H](C)[C@@H](O[C@@H]2O[C@H](C)C[C@H](N(C)C)[C@H]2O)[C@](C)(O)C[C@@H](C)C(=O)[C@H](C)[C@@H](O)[C@]1(C)O
not listed: [1] | [5]
inactive: all other assays above

O=C1CCC(N2C(=O)c3ccccc3C2=O)C(=O)N1 (stereo not drawn)
not listed: [5] | [6]
inactive: all other assays above

O=C(O)CC(O)C(=O)O (stereo not drawn)
not listed: [6]
inactive: all other assays above

COc1cccc(-c2ccc(/C=C\CN3CCCCCC3)cc2Cl)c1
active: [1] 45.2 µM | [2] 68.7 µM | [3] 79.1 µM | [4] 67.9 µM | [5] 83 µM | [8] 66.7 µM | [9] 75.7 µM | [10] 74.5 µM
inactive: [7]

Cc1ccc(S(=O)(=O)O)cc1C
not listed: [6]
inactive: all other assays above

COCCOc1cc2cc(C(=O)NC3CCN(C(C)C)CC3)n(CC(=O)Nc3ccc(Cl)cn3)c2cn1
active: [1] 45 µM | [3] 45 µM | [5] 72.9 µM | [6] 47.2 µM | [8] 13.8 µM | [10] 45 µM
inactive: [2] | [7] | [9]

CC(C)=CCC/C(C)=C/CO
not listed: [1] | [4] | [5]
inactive: all other assays above

Cn1c(=O)cc(Oc2ccc(F)cc2F)c2cnc(NCC(C)(C)O)nc21
active: [1] 9.17 µM | [8] 12.6 µM
not listed: [6]
inactive: all other assays above

Fc1ccccc1[C@@H](F)COC1CCC(Nc2ncnc3[nH]ncc23)CC1 (stereo partly drawn)
inactive: [2]
active: [1] 30 µM | [3] 65.2 µM | [4] 50 µM | [5] 33.1 µM | [8] 50 µM | [9] 50 µM | [10] 63.8 µM

CCCN(C1CCN(C(=O)C2CCNCC2)CC1)[C@@H]1CCc2ccc(OC)cc2C1
inactive: [1] | [2] | [7]
active: [3] 50 µM | [4] 79.6 µM | [5] 88.2 µM | [8] 50 µM | [9] 77.4 µM | [10] 69.5 µM

C=CC(=C)CCC=C(C)C
not listed: [6]
inactive: all other assays above

CC[C@H](C)C(=O)O[C@H]1C[C@@H](C)C=C2C=C[C@H](C)[C@H](CC[C@@H]3C[C@@H](O)CC(=O)O3)[C@H]21
not listed: [6]
inactive: all other assays above

CC(C)=CCC/C(C)=C\CO
not listed: [1] | [5]
inactive: all other assays above

Cc1ccc(O)cc1
not listed: [5]
inactive: all other assays above

Cn1c(=O)c2c(ncn2C)n(C)c1=O
not listed: [6]
inactive: all other assays above

O=c1n(CC2CO2)c(=O)n(CC2CO2)c(=O)n1CC1CO1 (stereo not drawn)
not listed: [6]
inactive: all other assays above

Cn1cnc([N+](=O)[O-])c1Sc1ncnc2nc[nH]c12
active: [1] 1.11 µM | [9] 3.59 µM | [10] 2.75 µM
not listed: [5] | [6]
inactive: all other assays above

O=c1[nH]c2ccc(S(=O)CCN3CCC(Cc4ccc(F)cc4)CC3)cc2o1 (stereo not drawn)
active: [1] 71.6 µM | [2] 50 µM | [4] 50 µM | [10] 89.7 µM
not listed: [6]
inactive: all other assays above

O=C(O)c1cc(N=Nc2ccc(S(=O)(=O)Nc3ccccn3)cc2)ccc1O
not listed: [3] | [5] | [10]
inactive: all other assays above

COC(=O)CC(=O)OC
not listed: [6]
inactive: all other assays above

Cc1ccc(N)cc1O
not listed: [6]
inactive: all other assays above

NC(=O)NO
active: [8] 14.3 µM
not listed: [5] | [6]
inactive: all other assays above

O=C(O)c1cccc(Oc2ccccc2)c1
not listed: [6]
inactive: all other assays above

CCOc1cccc(-n2cc(C(=O)N3CCN(c4cc(C(=O)O)c5ccccc5c4)CC3)nc2-c2ccc(C)cc2)c1
inactive: [3] | [9]
active: [1] 13.1 µM | [2] 11.5 µM | [4] 86.5 µM | [5] 75 µM | [7] 21.1 µM | [8] 26.6 µM | [10] 12.9 µM

CC(=O)c1ccc2c(c1)[C@H](NC(=O)c1ccc(F)cc1)[C@@H](O)C(C)(C)O2
not listed: [6]
inactive: all other assays above
